In PubChem BioAssay (NCI):
About 83,000 compounds went through this panel and 20% of them were active in at least one assay; those are over-represented in the sample as a whole.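 Values shown are percent growth following 48 h exposure of cells in 96-well plates to a single concentration of compound; below 10 was considered active.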 Values without a mark were called inactive. Activity calls are given as the source filed them.

Tested on: HL-60(TB) leukemia
Assay: NCI-60 one-dose screen, 48 h (100 = growth as untreated, 0 = no growth, -100 = all killed)
Settings: 10 µM unless noted

Structure (SMILES)	growth
O=C(CSc1nnc(-c2c[nH]c3ccccc23)n1-c1ccccc1)c1ccc(Br)cc1	44.5%
Clc1cccc(-c2ccc(OCCCN3CCN(c4ccncc4)CC3)cc2)c1	-53.9% (active)
Cc1cnc2ccc(Oc3ccccc3-c3ccccc3)nn12	107%
CC(C)Sc1nc(NCCc2c[nH]c3ccccc23)c(C#N)c(-c2ccc(F)cc2)n1	27%
CS(=O)(=O)Nc1cccc(-n2cnc3cc(-c4ccc(O)cc4)ccc32)c1	7.73% (active)
COc1cc2oc(-c3cccc(NC(=O)[C@H](Cc4ccccc4)NC(=O)OC(C)(C)C)c3)cc(=O)c2c(OC)c1OC	22.9%
O=C(CSc1nnc(-c2ccc(-c3nc4ccccc4[nH]3)cc2)o1)Nc1ccccc1	53.5%
Cc1cccc(NC(=O)CSc2nc3ccc(F)cc3c(=O)n2-c2ccc(Cl)cc2)c1C	96.4%
COc1cc(/C=C/C(=O)c2ccccc2)ccc1Oc1nc(Nc2ccc(F)cc2)nc(N(C)C)n1	20.5%
Nc1cc2ccccc2c(=O)n1NC(=O)c1ccccc1	101%
COc1ccc(/C=C/c2nc3ccccc3n3c(-c4ccc(Cl)cc4)nnc23)cc1	71.8%
C#CCOc1cc(N(CC)CC)ccc1C(C(=O)NC(C)(C)C)N(C(=O)C1CCc2cc(F)ccc2O1)c1ccc(Br)cc1 (stereo not given)	44.7%
Cc1cccc(-c2nc(Nc3cccc(S(N)(=O)=O)c3)c3ccccc3n2)c1	44.9%
COc1ccc2nc(Cl)c(-c3cc(-c4ccccc4)nc(=O)[nH]3)cc2c1	3.35% (active)
COc1ccccc1Nc1nnc(-c2c[nH]c3ccccc23)o1	2.38% (active)
Cc1sc2c(c1C)C(c1ccc(Cl)cc1)=N[C@@H](CC(=O)NCCCCCNC(=O)COc1ccc(C3CCC(=O)NC3=O)cc1)c1nnc(C)n1-2 (stereo not given in full)	-16.6% (active)
COc1ccccc1NC(=O)N/N=C/c1c[nH]c2ccccc12	5.87% (active)
CCOC(=O)/C(F)=C/C1CC1C(c1ccccc1)c1ccccc1 (stereo not given)	-7.32% (active)
O=C(/C=C/Nc1ccc(F)cc1F)c1ccc2c(c1)Nc1ccccc1S2	26.9%
Clc1cccc(N/N=C/c2c[nH]c3ccc(Br)cc23)n1	5.14% (active)

Structure (SMILES)	growth
O=C(CSc1nc2ccccc2c(=O)[nH]1)Nc1ccccc1C(=O)O	103%
N#Cc1c(NC(=O)c2ccc(C(F)(F)F)cc2)sc2c1CCC(O)=C2	6.28% (active)
CC(/C=C1\SC(=S)N(CCCC(=O)NC(CC(C)C)C(=O)O)C1=O)=C\c1ccccc1 (stereo not given)	63.4%
Cn1cc(-c2cc(N)n3nc(-c4cn(C)c5ccc(Cl)cc45)cc3n2)c2ccccc21	92.5%
CN1C(=O)/C(=C/c2ccc(C(=O)Nc3ncc(Cc4ccc(Cl)cc4Cl)s3)cc2)SC1=S	19.2%
COc1ccc(C(=O)c2c(N)c(C#N)cn2-c2ccc([N+](=O)[O-])cc2)cc1	97.5%
Oc1ccc(Cl)c(Nc2nc(SCCN3CCOCC3)nc3c2cnn3CC(Cl)c2ccc(Br)cc2)c1 (stereo not given)	-36.2% (active)
O=C(CSc1nnc(-c2ccc(-c3nc4ccccc4[nH]3)cc2)o1)Nc1ccc(Br)cc1	43.1%
COc1ccc(-c2ccc(/C=N/NC(=O)c3[nH]c4ccc(Br)cc4c3-c3ccccc3)o2)cc1	6.17% (active)
COc1cc(/C=C/C(=O)c2cnn(-c3cc(=O)[nH]c4ccc(C)cc34)c2C)cc(OC)c1OC	-28.4% (active)
N#Cc1c(-c2ccc(F)cc2)nc(SCc2ccc([N+](=O)[O-])cc2)nc1N1CCOCC1	82.7%
O=C(COc1ccc(NC(=O)Nc2ccc(Cl)cc2)cc1)N/N=C/c1ccccc1	45.8%
CC1[C@H]2[C@H](C[C@H]3[C@@H]4CC=C5c6sc(Nc7ccccc7F)nc6CC[C@]5(C)[C@H]4CC[C@@]32C)O[C@]12CC[C@@H](C)CO2 (stereo not given in full)	-41.9% (active)
CC(C)(C)c1cc(-c2cc(-c3ccccc3)[nH]c(=O)c2C#N)cc(C(C)(C)C)c1	82.3%
O=C1NC(=O)/C(=C/c2ccccc2OCc2cc3ccccc3nc2Cl)S1	99%
O=C1CCC(N2C(=O)c3cccc(NCCCCCC(=O)N4CCN(c5ccc6nc7c(nc6c5C(F)(F)F)C(=O)c5ncccc5C7=O)CC4)c3C2=O)C(=O)N1 (stereo not given)	-25.2% (active)
COc1c(B(O)O)cc(F)cc1-c1nc2c(F)cc3[nH]ncc3c2c2c1CCCC2	1.83% (active)
Nc1nc(Nc2ccc(Cl)cc2)n(Cc2cccc(Br)c2)n1	-14.2% (active)
Cc1ccc(C2CC(c3ccc(S(=O)(=O)NCCNc4nc(Nc5ccc(F)cc5)nc(N(C)C)n4)cc3)=Nc3c(N)nc(N)nc3N2)cc1 (stereo not given)	-10.4% (active)
CN(C)c1nc(NCCNS(=O)(=O)c2ccc(C(=O)/C=C/c3ccc(C(F)(F)F)cc3)cc2)nc(Nc2ccc(F)cc2)n1	-21.8% (active)
